About 1,500 (0.58%) of roughly 260,000 compounds were called active. Not shown: some 5% with an inconclusive outcome.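 How the source made its calls: active means inhibition above a set limit at one or more doses, reproduced on every date tested; inconclusive means results disagree between test dates, or hit never tested in dose response; inactive means the rest.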 These entries were drawn from the full list. Potency and affinity values are given separately.
molecular target: Virion infectivity factor (Human immunodeficiency virus type 1 group M subtype B (isolate BH10)) + Virion infectivity factor (Human immunodeficiency virus type 1 group M subtype B (isolate BRU/LAI)) + Virion infectivity factor (Human immunodeficiency virus type 1 group M subtype B (isolate PCV12)) + Virion infectivity factor (Human immunodeficiency virus type 1 group M subtype B (isolate HXB2)) + DNA dC->dU-editing enzyme APOBEC-3G (Homo sapiens) (UniProt P69720+P69721+P69722+P69723+Q9HC16); assay: HIV-1 Vif–A3G interaction blockers – biochemical, TR-FRET, GST-Vif 1-94, biotin-A3G peptide, dose response retest, primary screen (AID 1117319); conditions: TR-FRET GST-Vif / biotin-A3G peptide binding; hits give high values;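 further: Vif residues 1-94 fused to GST binding biotinylated APOBEC3G peptide 110-148; 0% = full assay without inhibitor and 100% = GST in place of GST-Vif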

inhibition, inactive:
O=C1C=C(Nc2ccccc2O)c2ccccc2C1=O 29.9%, O=C1C=C(Nc2cccnc2)c2ccccc2C1=O -2.43%, O=[N+]([O-])c1ccc(Cl)c(/C=N/N2CCN(Cc3ccc(Cl)cc3)CC2)c1 -0.57%, CCOc1ccc(N/C(C)=C/C(=O)c2ccc(C)o2)cc1 1.46%, COc1cccc(C2Nc3ccc4ccccc4c3C3=C2C(=O)CCC3)c1O (centres undefined) -3.25%, CC1(C)CC(=O)C2=C(C1)c1c(ccc3ccccc13)NC2c1ccco1 (centres undefined) 7.86%, Cc1onc(-c2ccccc2Cl)c1C(=O)NCc1ccccn1 -1.21%, COC(=O)COC(=O)CC(CC(N)=O)c1ccccc1 (centres undefined) -2.81%, Cc1cc(C(=O)Nc2nc3c(C)cccc3s2)c(C)o1 17.4%, COC(=O)Nc1nc2c(C)cccc2s1 1.68%, Cc1c(C(=O)c2ccc([N+](=O)[O-])cc2)c(=O)n(C)c(=O)n1C -3.13%, CCC(=O)N1CCC2(CC1)Oc1ccc(F)cc1C(=O)C21CC(c2cccnc2)=NO1 (centres undefined) 3.73%, CCOC(=O)C(=O)Cc1nc2ccccc2s1 -1.72%, CCOC(=O)C(Cc1ccnnc1)=NO -0.8%, Cc1nc2sc(C(c3ccco3)N3CCN(c4ccc(F)cc4)CC3)c(O)n2n1 (centres undefined) 13.8%, Cc1cc(C(=O)CN2CCCC2)c(C)n1-c1ccc(Cl)cc1 1.44%, O=C(Oc1ccc2c(c1)C(=O)c1ccccc1CO2)c1ccccc1 1.85%, CC(=O)Oc1ccc2c(c1)C(=O)c1ccccc1CO2 7.33%, COc1ccc(CNC(=O)COC(=O)c2cccc(S(=O)(=O)N3CCOCC3)c2)cc1 10.9%, COc1ccc(NC(=O)c2cnc3n(c2=O)CCS3)cc1OC 10.7%, CCOc1ccc(/C=C(\C(=O)O)c2ccc(S(=O)(=O)N3CCOCC3)s2)cc1OC 28.4%, O=S(=O)(Cc1cc(Sc2ccc(Cl)cc2)nc(-c2ccccc2)n1)c1ccccc1 3.1%, O=C1CCN(Cc2ccco2)C(=S)N1 3.3%, O=C1C2C(C(=O)N1Cc1ccco1)C1C=CC2C12CC2 (centres undefined) -1.81%, O=C1CC(=O)N(Cc2cccs2)C(=O)N1 18%, CC1CN(Cc2ccco2)C(=S)NC1=O (centres undefined) 1.05%, COc1ccc(-n2c(=O)c(CCC(=O)N(C)Cc3cccs3)nc3ccccc32)cc1 -5.63%, COc1ccccc1NS(=O)(=O)c1ccc(C)c(C(=O)NCC2(N(C)C)CCCCC2)c1 -8.71%, CCOC(=O)c1cc2cc(OC)ccc2nc1C 4.64%, Cc1nc2ccc(F)cc2cc1C(=O)NC(C)C -0.13%, CCc1nc(NCc2ccc3c(c2)OCO3)c2oc3ccccc3c2n1 5.19%, CCNC(=O)CN(c1ccc(CC)cc1)S(C)(=O)=O -1.87%, Cc1nc(Nc2ccc(Cl)c(Cl)c2)sc1C(/C=C/c1ccc2c(c1)OCO2)=NNc1ccc([N+](=O)[O-])cc1[N+](=O)[O-] 0.47%, CCCN(CC(=O)Nc1ccccc1OC)C(=O)Cn1[nH]c(=O)c2ccccc2c1=O -0.74%, O=C(O)/C(=C\c1cccc(F)c1)c1ccc(S(=O)(=O)N2CCCC2)s1 18.6%, O=C(O)/C(=C\c1cccc(O)c1)c1ccc(S(=O)(=O)N2CCCC2)s1 14.8%, CN(CCC#N)C(=O)CC(Cc1ccccc1)C1CCOC(C)(C)C1 (centres undefined) 28.5%, CCCn1cnc2cc(NCc3ccc(Br)cc3)ccc21 -8.23%, CC(C)n1cnc2cc(NCc3ccccn3)ccc21 14.4%, CCn1cnc2cc(NCc3ccncc3)ccc21 18.7%, CCCn1cnc2cc(NCc3ccccc3O)ccc21 -2.34%, CCNC(=S)NCCN1CCCCC1 -5.58%, CC(=O)Nc1ccc(NC(=O)Cn2cc3c(n2)CCCC3)cc1 -2.34%, Cc1cc(C)cc(NC(=O)Cn2cc3c(n2)CCCCC3)c1 0.97%, Cc1cc(C)c2c(N)c(-c3nc4ccccc4[nH]3)sc2n1 1.28%, CCN(CC)c1ccc(N2C(=O)CSC2=S)cc1 -8.43%, O=C1CSC(=S)N1c1ccccc1 -4.55%, Cc1ccc(S(=O)(=O)Nc2cccc(C(=O)N3CCCC3)c2)cc1F 3.33%, CC(C)c1cc(=O)oc2c3c4c(cc12)CCCN4CCC3 13.8%, O=c1oc2c3c4c(cc2c(C(F)(F)F)c1CCN1CCOCC1)CCCN4CCC3 16.6%, N/C(=N\OC(=O)CN1C(=O)c2ccccc2C1=O)c1ccc(Cl)cc1 -10.1%, COc1ccc(N2CCN(C(=O)COC(=O)c3oc4ccc(OC)cc4c3C)CC2)cc1 1.73%, COc1ccc(NC(=O)C(NC(C)=O)C(=O)NCc2ccccc2)cc1 (centres undefined) 2.8%, O=C(Nc1ccn(-c2ccccc2)n1)c1ccc(Cl)cc1 -12.3%, CC(=O)Nc1ccn(-c2ccccc2)n1 15.9%, COc1ccc(S(=O)(=O)N(CC(=O)NCc2ccco2)C2CCCCC2)cc1OC 24%, COC(=O)c1cc([N+](=O)[O-])c(C)c(C)n1 -2.89%, CCN1CCc2c(C#N)c(N3CCOCC3)nc(NCc3ccccc3)c2C1 13.6%, CCN1CCc2c(C#N)c(N3CCCCC3)nc(NCc3ccccc3)c2C1 25.2%, CCCc1c(C)[nH]c2ccccc2c1=O 6.62%, CC1=NN(c2ccc(Cl)c(C(=O)O)c2)C(=O)C1 29.9%, CC1=NN(c2ccc(C)cc2)C(=O)/C1=C\C=C\c1ccccc1 -3.38%, CC1=NN(c2ccc(Cl)c(C(=O)O)c2)C(=O)/C1=C\c1ccc(-c2ccc(C(=O)O)cc2)o1 1.61%, CC1=NN(c2cccc(C(=O)O)c2)C(=O)/C1=C\C=C/c1ccccc1 29.5%

From PubChem BioAssay AID1117319 (Southern Research Institute, 2015)
